Data on 20 compounds can be found in PubChem BioAssay.

Test [1] in a line: antimalarial activity against Dd2 strain (AID 2302;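 active = growth inhibition above 50% at the single 2 µM test dose, taken to imply half-maximal potency below 2 µM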;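 note: 0% = DMSO untreated growth and 100% = chloroquine plus artemisinin killed control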). Conditions: P. falciparum Dd2 in RBCs, LDH growth readout, 72 h; at 2 µM; active compounds read high.
Test [2] in a line: human hepatoma cell viability loss – ATP luminescence, cytotoxicity control for P. falciparum antimalarial project, primary screen (AID 2303;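 active = inhibition above 50%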;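 note: 0% = DMSO wells and 100% = digitonin-killed cells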). Conditions: HepG2 viability, 24-48 h, at 10 µM, active compounds read high.
The target in test [3] is L-lactate dehydrogenase (Plasmodium falciparum (isolate CDC / Honduras)) (UniProt Q27743). The experiment in a line: PfLDH activity inhibition – cell lysate, 3D7 strain, counter-screen for P. falciparum growth inhibition project (AID 2304).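 Note: 0% = vehicle and 100% = reference inhibitor.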 As to conditions: P. falciparum 3D7 crude extract, LDH APAD/NBT absorbance; at 2 µM; active compounds read high. (In general: A counterscreen serves to expose hits that act by an unwanted route or on another target.)

Test [4] can be described thus: inhibition of 3D7 malaria parasite growth – strain 3D7 (AID 2306).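 Note: 0% = DMSO wells and 100% = chloroquine plus artemisinin control wells.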 As to conditions: P. falciparum 3D7 erythrocytic growth, LDH absorbance, 72 h; at 2 µM; active compounds read high.
Test [5] addresses Calcium-dependent protein kinase 1 (Plasmodium falciparum (isolate 3D7)) (UniProt P62344). The experiment in a line: PfCDPK1 kinase inhibitors, biochemical, TCAMS library (AID 1159585; cut-off not given, nearly all actives have IC50 up to about 0.98 µM;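 note: inhibitors leave more ATP so luminescence rises with inhibition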). Conditions: recombinant PfCDPK1, Kinase-Glo ATP depletion luminescence. For orientation: Kinase-Glo reads ATP consumption through a luciferase reaction.
Test [6] concerns the target Plasmodium falciparum protein kinase 6 (PK6, PF3D7_1337100) (UniProt Q8IDW1). Description: PfPK6 kinase inhibitors, biochemical, TCAMS library (AID 1159586). Conditions: recombinant PfPK6, Kinase-Glo ATP depletion luminescence.
The target of test [7] is Protein kinase 7 (PK7), Plasmodium falciparum 3D7 (PF3D7_0213400) (UniProt Q7YTF7). Description: inhibition of Plasmodium PK7 catalytic activity – biochemical, TCAMS antimalarial set, Kinase-Glo luminescence (AID 1159587). As to conditions: recombinant PfPK7, Kinase-Glo ATP depletion luminescence.
Test [8] concerns the target Calcium-dependent protein kinase 4 (Plasmodium falciparum (isolate 3D7)) (UniProt Q8IBS5). The experiment in a line: PfCDPK4 kinase inhibitors, biochemical, TCAMS library (AID 1159588; cut-off not given, nearly all actives have IC50 up to about 0.91 µM). As to conditions: recombinant PfCDPK4, Kinase-Glo ATP depletion luminescence.

Unmarked numbers belong to inactive results. For some of these results: Potency and affinity values are given separately. Calls of active or inactive are those of the source. Unless noted, the rule behind the calls is not given here.

Sequence of Calcium-dependent protein kinase 1 (Plasmodium falciparum (isolate 3D7)) (P62344 whole entry, looked up): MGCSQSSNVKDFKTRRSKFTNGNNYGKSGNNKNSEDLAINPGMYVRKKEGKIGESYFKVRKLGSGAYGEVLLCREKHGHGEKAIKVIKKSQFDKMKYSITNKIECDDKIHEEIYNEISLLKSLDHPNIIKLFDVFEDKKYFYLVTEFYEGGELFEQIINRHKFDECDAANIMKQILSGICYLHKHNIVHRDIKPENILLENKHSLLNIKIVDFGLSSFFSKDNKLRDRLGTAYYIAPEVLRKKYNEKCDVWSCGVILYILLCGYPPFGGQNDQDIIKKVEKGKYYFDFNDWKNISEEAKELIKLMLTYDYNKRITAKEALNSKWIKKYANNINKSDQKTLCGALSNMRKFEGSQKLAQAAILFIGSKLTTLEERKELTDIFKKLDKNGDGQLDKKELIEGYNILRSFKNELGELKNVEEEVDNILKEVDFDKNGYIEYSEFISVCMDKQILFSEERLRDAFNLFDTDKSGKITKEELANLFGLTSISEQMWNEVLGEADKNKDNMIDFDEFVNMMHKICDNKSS
Sequence of Calcium-dependent protein kinase 4 (Plasmodium falciparum (isolate 3D7)) (Q8IBS5 whole entry, looked up): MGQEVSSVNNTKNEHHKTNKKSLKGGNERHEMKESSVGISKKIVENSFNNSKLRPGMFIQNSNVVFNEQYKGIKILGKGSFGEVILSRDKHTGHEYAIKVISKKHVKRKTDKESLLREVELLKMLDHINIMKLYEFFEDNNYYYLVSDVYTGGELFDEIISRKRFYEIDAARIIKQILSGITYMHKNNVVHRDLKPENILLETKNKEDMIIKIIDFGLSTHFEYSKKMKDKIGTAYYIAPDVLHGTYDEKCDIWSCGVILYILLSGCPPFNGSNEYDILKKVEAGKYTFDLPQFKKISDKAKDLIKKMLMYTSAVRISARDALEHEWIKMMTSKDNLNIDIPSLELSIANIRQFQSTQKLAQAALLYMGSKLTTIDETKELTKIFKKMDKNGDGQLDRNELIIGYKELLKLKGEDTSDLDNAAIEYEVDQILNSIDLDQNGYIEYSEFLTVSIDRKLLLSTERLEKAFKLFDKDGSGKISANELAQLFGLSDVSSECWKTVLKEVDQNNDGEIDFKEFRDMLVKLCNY
Sequence of L-lactate dehydrogenase (Plasmodium falciparum (isolate CDC / Honduras)) (Q27743 whole entry, looked up): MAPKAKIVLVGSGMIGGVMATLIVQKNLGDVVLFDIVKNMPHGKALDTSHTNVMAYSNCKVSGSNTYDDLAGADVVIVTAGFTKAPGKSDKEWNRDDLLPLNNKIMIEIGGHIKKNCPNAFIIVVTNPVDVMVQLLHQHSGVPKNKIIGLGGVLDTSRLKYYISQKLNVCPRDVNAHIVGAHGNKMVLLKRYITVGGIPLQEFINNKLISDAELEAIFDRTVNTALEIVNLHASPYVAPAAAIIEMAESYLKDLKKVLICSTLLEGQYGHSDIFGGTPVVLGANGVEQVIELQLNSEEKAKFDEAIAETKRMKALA
Sequence of Plasmodium falciparum protein kinase 6 (PK6, PF3D7_1337100) (Q8IDW1 1-305): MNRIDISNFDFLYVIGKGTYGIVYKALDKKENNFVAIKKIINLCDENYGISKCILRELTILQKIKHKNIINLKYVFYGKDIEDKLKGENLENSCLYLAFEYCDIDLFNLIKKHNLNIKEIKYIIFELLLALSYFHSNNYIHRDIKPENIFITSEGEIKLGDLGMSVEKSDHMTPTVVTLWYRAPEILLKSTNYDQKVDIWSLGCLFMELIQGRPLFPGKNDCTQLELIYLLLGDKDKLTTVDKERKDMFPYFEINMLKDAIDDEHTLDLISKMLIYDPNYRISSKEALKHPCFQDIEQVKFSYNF
Sequence of Protein kinase 7 (PK7), Plasmodium falciparum 3D7 (PF3D7_0213400) (Q7YTF7 1-343): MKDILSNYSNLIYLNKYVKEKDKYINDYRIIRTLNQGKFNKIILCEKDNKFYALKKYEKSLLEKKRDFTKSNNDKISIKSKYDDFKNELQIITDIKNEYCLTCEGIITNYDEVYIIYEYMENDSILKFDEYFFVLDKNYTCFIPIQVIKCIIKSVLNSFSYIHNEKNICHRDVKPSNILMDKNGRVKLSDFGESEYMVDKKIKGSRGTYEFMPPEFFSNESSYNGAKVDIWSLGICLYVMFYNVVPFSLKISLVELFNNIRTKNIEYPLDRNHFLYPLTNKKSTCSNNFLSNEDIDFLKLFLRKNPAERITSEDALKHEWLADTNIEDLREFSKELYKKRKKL

Consider `O=C(/C=C/c1ccc(Cl)c(Cl)c1)NCCCCCCN1CCN(C(=O)Nc2ccc(OC(F)F)cc2)CC1`, for which the results for the growth inhibition in test [1] and in test [4] were 15% and 91% (active), respectively. The inhibition (in general, the relative decrease from the control value, in per cent) in test [2] is 44%; in test [3], -4%. Also, the result in test [5], in test [6], in test [7] and in test [8] was inactive.

Regarding `CCc1c(CCNC/C=C/C=C/CNCCc2ccc(OC)c(OC)c2CC)ccc(OC)c1OC`, the growth inhibition in test [1] was 99% (active); in test [4] it was 100% (active). Moreover, the inhibition in test [2] was 75% (active); in test [3], 3%. Besides, the result in test [5], in test [6], in test [7] and in test [8] was inactive.

On to `COc1ccc2c(NN=Cc3c(OC)ccc4ccccc34)cc(C)nc2c1`, for which the growth inhibition in test [1] was 85% (active); in test [4], 102% (active). Also, the inhibition is 7% in test [2] and 2% in test [3]. For the same compound, the result in test [5], in test [6], in test [7] and in test [8] was inactive.

Turning to `COc1ccc(NC(=O)/C=C/c2ccccc2Cl)cc1OCCN1CCC(Cc2cc3ccccc3[nH]2)CC1`, the values for the growth inhibition in test [1] and in test [4] were 8% and 92% (active), respectively. The results for the inhibition in test [2] and in test [3] were 56% (active) and 0%, respectively. The outcome in test [5], in test [6], in test [7] and in test [8] was inactive.

Regarding `CCCCNc1ccc(C(=O)NC2CCN(C[C@H](O)c3ccnc4ccc(OC)cc34)CC2)cc1`, the growth inhibition in test [1] was 64% (active); in test [4] it was 90% (active). For the same compound, the inhibition is 12% in test [2] and -8% in test [3]. Besides, the outcome in test [5], in test [6], in test [7] and in test [8] was inactive.

As to `CCCNC(=O)c1cncc(-c2ccc(CNC(CC)c3ccccc3)cc2)c1` (stereo not given), the growth inhibition in test [1] is 1%; in test [4], 92% (active). In addition, the inhibition in test [2] was 20%; in test [3], 0%. Besides, the result in test [5], in test [6], in test [7] and in test [8] was inactive.

For the compound `COc1cc2nc(C)nc(Nc3cccc(Br)c3)c2cc1OC`, the growth inhibition is 82% (active) in test [1] and 101% (active) in test [4]. Also, the inhibition in test [2] was 0%; in test [3] it was -8%. Moreover, the result in test [5], in test [6], in test [7] and in test [8] was inactive.

With `CCc1cc2c(Sc3nc4ccccc4[nH]3)ncnc2s1`, the growth inhibition was 98% (active) in test [1] and 97% (active) in test [4]. Moreover, the inhibition was 6% in test [2] and 2% in test [3]. For the same compound, the result in test [5], in test [6], in test [7] and in test [8] was inactive.

Consider `COC(=O)CNC(c1ccccc1)c1cc(Br)ccc1NC(=O)c1ccccc1Br` (stereo not given), for which the growth inhibition was 77% (active) in test [1] and 99% (active) in test [4]. Also, the inhibition was 10% in test [2] and -1% in test [3]. The result in test [5], in test [6], in test [7] and in test [8] was inactive.

`COc1ccc(-c2cnc3ccc(NCc4ccc(S(N)(=O)=O)cc4)nn23)cn1`: the growth inhibition in test [1] and in test [4] was 98% (active) throughout. Besides, the inhibition in test [2] was 16%; in test [3] it was 0%. Further, the outcome in test [5], in test [6], in test [7] and in test [8] was inactive.

As for `CCCCn1c(=N)c(C(=O)NCc2cccnc2)cc2c(=O)n3cccc(C)c3nc21`, the growth inhibition is 47% in test [1] and 101% (active) in test [4]. In addition, the inhibition is 7% in test [2] and -2% in test [3]. Besides, the outcome in test [5], in test [6], in test [7] and in test [8] was inactive.

In the case of `CCCC(=O)Nc1ccc(OCCCCN(Cc2ccccc2C(F)(F)F)c2ccc(C(F)(F)F)c(C#N)c2)cc1`, the growth inhibition in test [1] and in test [4] was 94% (active) in each case. For the same compound, the results for the inhibition in test [2] and in test [3] were 6% and 0%, respectively. Further, the outcome in test [5], in test [6], in test [7] and in test [8] was inactive.

With `Cc1cccc(CCNC(=O)c2cc(Br)cc(N3CCN(c4ccncc4)CC3)c2)c1`, the growth inhibition in test [1] is 53% (active); in test [4] it was 96% (active). The figures for the inhibition in test [2] and in test [3] were 48% and 0%, respectively. Further, the result in test [5], in test [6], in test [7] and in test [8] was inactive.

With `COc1ccc(N(C)Cc2cnc3nc(N)nc(N)c3n2)cc1`, the growth inhibition in test [1] is -1%; in test [4] it was 98% (active). Besides, the inhibition is 15% in test [2] and 1% in test [3]. Also, the outcome in test [5], in test [6], in test [7] and in test [8] was inactive.

Consider `O=C(/C=C/c1ccc(Cl)c(Cl)c1)NC1CCC(CN2CCC(Cc3c[nH]c4ccccc34)CC2)CC1` (stereo not given), for which the growth inhibition in test [1] was 9%; in test [4] it was 101% (active). Moreover, the inhibition is 25% in test [2] and -7% in test [3]. Besides, the result in test [5], in test [6], in test [7] and in test [8] was inactive.

Regarding `O=C(Nc1cc(Cl)cc(Cl)c1)c1cnn(-c2ccc(F)cc2)c1C1CCNCC1`, the growth inhibition in test [1] is -1%; in test [4], 90% (active). Further, the inhibition in test [2] is 13%; in test [3], -2%. Also, the outcome in test [5], in test [6], in test [7] and in test [8] was inactive.

In the case of `O=C(NCCCCN1CCC(c2ccc3c(c2O)CCCC3)CC1)c1ccc(NC(=O)c2ccc(Cl)cc2)cc1`, the growth inhibition in test [1] and in test [4] was 100% (active) throughout. The inhibition in test [2] was 99% (active); in test [3], -2%. For the same compound, the result in test [5], in test [6], in test [7] and in test [8] was inactive.

As to `N=C(N)CCN(Cc1ccc(Cl)cc1)c1ccc(Cl)cc1`, the growth inhibition in test [1] was 92% (active); in test [4], 96% (active). The figures for the inhibition in test [2] and in test [3] were 22% and 5%, respectively. In addition, the outcome in test [5], in test [6], in test [7] and in test [8] was inactive.

On to `Cc1nn(C)cc1C(C)Nc1nncc(-c2ccc(C(F)(F)F)cc2)n1` (stereo not given), for which the growth inhibition in test [1] was 99% (active); in test [4], 100% (active). The inhibition is -3% in test [2] and -5% in test [3]. Further, the outcome in test [5], in test [6], in test [7] and in test [8] was inactive.

With `CC(=O)Nc1ccc(S(=O)(=O)NC2=NC(C)(C)N(OCc3ccc(Cl)c(Cl)c3)C(N)=N2)cc1`, the values for the growth inhibition in test [1] and in test [4] were 98% (active) and 93% (active), respectively. The inhibition in test [2] is 44%; in test [3], 2%. The outcome in test [5], in test [6], in test [7] and in test [8] was inactive.
